Screening results deposited in PubChem BioAssay by National Center for Advancing Translational Sciences (NCATS).
This excerpt belongs to a sample that is enriched for hits.
NS1 inh = inhibitors of influenza NS1 protein function; Potency, µM (top dose mostly 46.1 µM), without a hit: at the highest dose activity, positive = more growth; 270,000 tested, 0.4% active; calls by dose curve; note: potency is the fitted concentration of half-maximal effect; actives are rising curves; nearly all actives have a fitted effect of over 50% in size
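A cell-based growth assay was used: compounds that relieve NS1-induced slow growth of budding yeast raise OD600. Assay medium was yeast nitrogen base with ammonium sulphate and -URA supplement, pH 6.0, with 2% galactose.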
Cruzain inh Det = inhibitors of Trypanosoma cruzi cruzain with detergent; P25779; purified cruzain, Z-FR-AMC fluorescence, 0.01% Triton; Potency, µM, inactives show max response, negative = inhibition, usual class: inhibitors; 200,000 tested, 0.43% active; AID 1478;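 note: potency is the fitted concentration of half-maximal effect; plate controls were neutral wells for no effect and buffer without enzyme for full effect; nearly all actives have a fitted effect of over 40% in size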
Target sequence (P25779 123-467 limits assumed): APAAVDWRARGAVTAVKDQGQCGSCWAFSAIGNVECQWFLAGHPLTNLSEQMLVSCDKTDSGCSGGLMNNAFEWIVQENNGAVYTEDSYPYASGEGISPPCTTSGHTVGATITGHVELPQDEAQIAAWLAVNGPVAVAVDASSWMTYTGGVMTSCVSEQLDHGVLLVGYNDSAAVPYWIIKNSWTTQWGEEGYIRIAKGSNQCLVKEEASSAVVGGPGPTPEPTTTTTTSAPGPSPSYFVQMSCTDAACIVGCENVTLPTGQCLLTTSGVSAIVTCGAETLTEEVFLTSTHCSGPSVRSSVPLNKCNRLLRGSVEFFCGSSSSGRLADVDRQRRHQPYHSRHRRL
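Z-FR-AMC hydrolysis (2 uM substrate) by cruzain (1.5 nM) monitored kinetically at ex 360/em 450 nm after 15 min room-temperature compound exposure; 0.01% Triton X-100, pH 5.5, 5 mM DTT.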
Cruzain inh noDet = inhibitors of Trypanosoma cruzi cruzain without detergent; purified cruzain, Z-FR-AMC fluorescence, no detergent; Potency, µM, without a hit: max response, negative = inhibition, most hits filed as inhibitors; 200,000 tested, 2.3% active; AID 1476;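 note: potency is the fitted concentration of half-maximal effect; plate controls were enzyme without inhibitor for no effect and buffer without enzyme for full effect; nearly all actives have a fitted effect of over 40% in size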
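Detergent-free condition (0.00005% Triton X-100) in acetate buffer pH 5.5 with DTT. 1.5 nM enzyme and compound were pre-mixed 15 min, then 2 uM Z-FR-AMC substrate added; reaction progress from fluorescence change between first and third reads (60 s).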
NS1 inh valid = validation of influenza NS1 protein function inhibitors | shares compounds with NS1 inh | influenza NS1 function cell assay, 15-point titration | activity change, negative = inhibition, % at 32.9 µM | 1,400 tested, under 10 active; calls by dose curve; note: 0% is about no effect
* marks the source's active call; other numbers are inactive results; ? = inconclusive; . = not tested or not shown. Unless noted, calls come from the whole dose curve; as a rule, active = well fitted curve in the direction sought with a large enough effect; inconclusive = small, poorly fitted or top-dose-only effect, or another doubt; inactive = no such curve, though single readings can be large; an effect the other way counts as inactive or inconclusive.

SMILES | NS1 inh | Cruzain inh Det | Cruzain inh noDet | NS1 inh valid
C/C(=N\Nc1nc2ccccc2s1)c1cccs1 | ? | -11.0% | -23.5% | .
Cc1oc(/N=C/c2ccc(Cl)cc2Cl)c(C#N)c1C | 3.7% | -3.2% | -6.5% | .
COc1cc2nc(CN(C)Cc3ccc(OC)c(OC)c3OC)[nH]c(=O)c2cc1OC | -1.4% | . | . | .
COc1cc2nc(SCC(=O)NCCc3ccccc3)n(Cc3ccco3)c(=O)c2cc1OC | 2.51µM* | -0.6% | ? | -2.6
CCC(C)NCC(=O)Nc1ccc(S(N)(=O)=O)cc1 (stereo unspecified) | 0.0% | . | . | .
CN(C)c1ccc(/C=C/C(=O)c2cccc(Br)c2)cc1 | -4.8% | -1.7% | -3.9% | .
COc1cccc(C(=O)N(Cc2cc3cc(C)ccc3[nH]c2=O)C(C)C)c1 | -17.7% | 0.2% | -1.4% | .
O=C(CSC1=NCCS1)NCc1ccco1 | 5.8% | -2.9% | -3.6% | .
C[C@H](NC(=O)c1nc[nH]c1C(=O)N[C@@H](CCCCNC(=O)OC(C)(C)C)C(=O)OC(C)(C)C)C(=O)OCc1ccccc1 | 10µM* | . | . | -33.4
CCNc1ccc(-c2nc(-c3ccco3)no2)cc1[N+](=O)[O-] | . | -1.4% | -15.2% | .
CC1CN(C/C(=N\O)C23CC4CC(CC(C4)C2)C3)CC(C)O1 (stereo unspecified) | -1.8% | . | . | .
Cc1ccccc1Cn1c(CCCNC(=O)C2CCCCC2)nc2ccccc21 | . | -7.7% | -5.7% | .
CS(=O)(=O)N(CC(=O)Nc1ccccc1Sc1ccccc1)C1CCCCC1 | ? | -5.3% | ? | -0.6
CSc1nc(NS(=O)(=O)c2cc(Br)ccc2Br)cc(=O)[nH]1 | 12.4% | . | . | .
CCC(=O)Oc1oc(-c2ccccc2)nc1C=Nc1ccc(C)cc1 | 1.3% | . | . | .
Cc1ccc(S(=O)(=O)N(CC(=O)Nc2cccc([N+](=O)[O-])c2)C2CCCCC2)cc1 | 18.2% | -4.9% | 3.6% | .
O=C(NCc1ccc2c(c1)OCO2)C12CN(Cc3ccccc3)CC1C(c1cccc([N+](=O)[O-])c1)=NO2 (stereo unspecified) | 12.6µM* | 3.0% | -14.3% | -11.5
CCN(CC)C(=O)c1sc2nc(-c3cccs3)cc(-c3ccc(Cl)cc3)c2c1N | 4.47µM* | -1.6% | 31.6µM* | ?
COc1cccc(/C=N/NC(=O)CNC(=O)C2COc3ccccc3O2)c1O (stereo unspecified) | -0.2% | -5.0% | -2.9% | .
COc1ccc(/C(O)=C2\C(=O)C(=O)N(CC3CCCO3)C2c2cc(OC)ccc2OC)cc1 (stereo unspecified) | -4.1% | -5.9% | -8.1% | .
Nc1cc(N)nc(SCC(=O)N2CCN(S(=O)(=O)c3ccccc3)CC2)n1 | 11.2µM* | . | . | 4.5
COc1ccc(CN2CCN(S(=O)(=O)c3ccc(NC(C)=O)cc3)CC2)cc1 | ? | . | . | 3.2
Fc1ccccc1OCc1nc(-c2ccc(-n3cccc3)cc2)no1 | . | -3.5% | -15.4% | .
COc1ccc(C)cc1S(=O)(=O)N(CC(=O)NCc1ccco1)c1ccc(C)cc1 | 8.2% | . | . | .
O=C(NC1CCCC1)C1=COCCO1 | 5.1% | 4.0% | 0.4% | .
SMILES | NS1 inh | Cruzain inh Det | Cruzain inh noDet | NS1 inh valid
Cc1ccc(-n2nc3c(c2NC(=O)c2c(F)cccc2Cl)CS(=O)(=O)C3)cc1C | 19.9% | . | . | .
O=c1[nH]c(=S)n(-c2ccc(Cl)cc2)c(O)c1C=Nc1ccc(N2CCOCC2)cc1 | 7.6% | . | . | .
O=C(Cc1cccs1)Nc1nc(-c2ccccc2)cs1 | -53.2% | -9.6% | -0.4% | .
COc1cc2c(cc1OC)C(COc1ccccc1OC)N(C(=O)c1ccc(S(=O)(=O)N(C)C)cc1)CC2 (stereo unspecified) | . | 0.4% | ? | .
O=S(=O)(NCc1ccccc1)c1ccc(S(=O)(=O)N2CCCCC2)cc1 | 3.2% | 3.3% | ? | .
COc1ccc2[nH]c(=O)c(CN(C3CCCCC3)C(c3nnnn3Cc3ccco3)C(C)C)cc2c1 (stereo unspecified) | 10.8% | -23.6% | ? | .
C[C@H](N)[C@@H](O)c1ccccc1 | . | 1.7% | 5.8% | .
O=c1ccn([C@@H]2O[C@H](CO)[C@@H](O)[C@H]2O)c(=O)[nH]1 | 12.6µM* | 1.4% | 1.9% | ?
COc1ccc(OCc2nc3c4c(-c5ccc(OC)cc5)c(-c5ccc(OC)cc5)oc4ncn3n2)cc1 | . | -1.2% | -7.1% | .
C=CCNC(=O)C1CC(=O)N(c2ccc(OCC(=O)Nc3c(C)cccc3C)cc2)C1 (stereo unspecified) | ? | . | . | -16.6
CCc1ccc(NC(=O)C(CC)Sc2nc3ccsc3c(=O)n2CCC(=O)O)cc1 (stereo unspecified) | 14.3% | . | . | .
CCn1c(SCC(=O)Nc2nnc(C)s2)nnc1-c1ccco1 | -1.1% | 3.7% | -2.2% | .
COc1ccc(NC(=O)c2ccccc2N2C(=O)C3C4C=CC(C5CC45)C3C2=O)c(OC)c1 (stereo unspecified) | 10.5% | . | . | .
CCOc1cccc(C2c3[nH]c4ccccc4c3CCN2C(=O)CSc2ccccc2)c1 (stereo unspecified) | . | 3.3% | ? | .
COc1ccc2nc(NC(=O)CSc3nc4ccccc4o3)sc2c1 | ? | 5.2% | -18.0% | .
CC1Oc2ccccc2C=C1/C=N/NC(=O)c1ccccc1O (stereo unspecified) | -8.4% | -13.6% | -13.1% | .
CSc1nnc(-c2ccccc2)c(-c2ccccc2)n1 | -0.9% | . | . | .
CCCCCC(C)NC(=S)NC(=O)c1cc(S(=O)(=O)N2CCOCC2)ccc1C (stereo unspecified) | 20µM* | -18.0% | 16.8% | -37.1
Cc1ccnc(OC(C(=O)O)C(OCc2ccccc2)(c2ccccc2)c2ccc(C(F)(F)F)cc2)n1 (stereo unspecified) | ? | . | . | 28.4
C/C=C\C=C/C(=O)Nc1cccc(C2=NOC3(C2)C[C@@H](C(N)=O)N(C(=O)c2ccccc2)C3)c1 (stereo partly specified) | 1µM* | . | . | -11.5
C[C@H](NC(=O)c1nc[nH]c1C(=O)N[C@@H](Cc1ccccc1)C(=O)OCc1ccccc1)C(=O)OC(C)(C)C | 10µM* | . | . | -25.0
Cc1ccc(CC(=O)Nc2ccc(S(=O)(=O)N3CCOCC3)cc2)cc1 | ? | . | . | -26.8
O=C(CSc1nc2c(c(=O)[nH]1)CCC2)Nc1cccc(Cl)c1 | -2.5% | 4.0% | -2.8% | .
CC1=NN(c2ccc(Br)cc2)C(=O)/C1=C/c1cccs1 | 1.1% | -5.1% | -1.2% | .
Cc1noc2ncc(C(=O)c3cc(F)ccc3O)cc12 | -5.6% | 0.8% | -5.5% | .
O=[N+]([O-])c1cc(C(F)(F)F)cc([N+](=O)[O-])c1N1CCN(S(=O)(=O)c2ccccc2)CC1 | 2.6% | -6.6% | -3.5% | .
CC(C)C[C@H](NC(=O)c1nc[nH]c1C(=O)NCc1ccc(CNC(=O)OC(C)(C)C)cc1)C(=O)OC(C)(C)C | 8.91µM* | . | . | 2.4
Cc1ccc(S(=O)(=O)N2CCC(C(=O)Nc3ccc4c(c3)OCO4)CC2)cc1 | 14.5% | -1.7% | 14.2% | .
Cn1c(=O)n(-c2ccccc2)c(=O)c2c3c(sc21)COC(C)(C)C3 | 8.91µM* | 0.5% | -1.2% | 9.1
